As a reminder, the inhibition is the drop in the measured response relative to a control, in per cent.

Out of some 360,000 compounds screened, about 6,200 (1.7%) were called active.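 How the source made its calls: active means inhibition of at least 50% at 20 µM; inactive means the rest.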 The entries come from a sample that favours actives as a whole.

The test can be described thus: Peg3 promoter-driven luciferase inhibitors, primary screen, cell-based, HeLa, luciferase luminescence (AID 588405). The settings on record: HeLa PEG-Prom luciferase reporter, overnight, at 20 µM, stronger effect = higher value. (In general: Reporter assays use an easily measured gene product as a stand-in for the process of interest.)
Turning to `CC(=O)Nc1ccc(S(=O)(=O)N(C)c2nc3ccccc3nc2Cl)cc1`, the inhibition was 2.27% (inactive).

Regarding `OC[C@@H]1CN(Cc2ccc3c(c2)OCO3)C[C@H](n2cnc3c(NCc4ccco4)ncnc32)O1`, the inhibition is -2.19% (inactive).

On to `CSc1ccccc1NC(=O)COC(=O)CCCOc1ccc(C)cc1`, for which the inhibition was 8.63% (inactive).

For the molecule `c1ccc2cc3c(NCCN4CCOCC4)ccnc3cc2c1`, the inhibition is 69.5% (active).

Regarding `COc1cc(NC(=O)c2cc(-c3ccc(F)cc3OC(C)C)n[nH]2)cc(OC)c1OC`, the inhibition was 33.7% (inactive).

For the molecule `COc1ccc(CC(=O)Nc2c(C(N)=O)oc3ccccc23)cc1`, the inhibition was 8.96% (inactive).

As for `CC1CC(C)CN(CC(=O)N2c3ccccc3CCc3ccccc32)C1` (stereo unspecified), the inhibition is 9.54% (inactive).

As for `COc1ccc(NC(=O)c2sc(N3CCOCC3)nc2-c2ccccc2)c(OC)c1`, the inhibition is 20.4% (inactive).

Take `C=CCn1c(COc2cccc3cccnc23)nnc1SCC(=O)OC`: the inhibition was 16.7% (inactive).

In the case of `S=C(NCCCc1cnc[nH]1)NCCCN(Cc1ccc(Cl)c(Cl)c1)c1ccc(Br)cn1`, the inhibition was 98.4% (active).

As for `Cc1ccc(CN2CCC(N3CCC(C(=O)NCC4CCCO4)CC3)CC2)o1` (stereo unspecified), the inhibition was -0.4% (inactive).

`CCOc1ccc2nc(/N=C/c3nc(-c4ccccc4)oc3O)sc2c1`: the inhibition is -127% (inactive).

For `Cc1ccc(NC(=O)[C@H](Cc2ccccc2)NC(=O)CC[C@H]2O[C@@H](n3ccc(=O)[nH]c3=O)[C@H](O)[C@@H]2O)cc1C`, the inhibition is 4.14% (inactive).

Turning to `COc1ccc(-c2n[nH]c3c2CN(C(=O)c2ccc(F)cc2)CC3)cc1`, the inhibition is -4.89% (inactive).

As for `COc1ccc(-c2csc(C(O)c3cccc(Cl)c3)n2)cn1` (stereo unspecified), the inhibition is -7.77% (inactive).

`Cc1ccc(C)c(N2CCN(C(=O)CCCCCn3c(=S)[nH]c4ccc(N5CCOCC5)cc4c3=O)CC2)c1`: the inhibition was 92.5% (active).

With `CC(C)COC(=O)C1C2C=CC3(CN(C(C)c4ccc(Br)cc4)C(=O)C13)O2` (stereo unspecified), the inhibition was 6.1% (inactive).

In the case of `O=C1CCC/C=C/C[C@@H](CC(=O)N(CCO)Cc2ccccc2)C(=O)NC[C@H](c2ccccc2)O1`, the inhibition was -18.6% (inactive).

For the molecule `O=C(NCc1ccccc1Cl)c1csc([C@@H]2O[C@H](CO)[C@@H](O)[C@H]2O)n1`, the inhibition was 9.43% (inactive).

In the case of `CCCc1cc(=O)[nH]c(SCC(=O)N2C(C)CCCC2C)n1` (stereo unspecified), the inhibition is 0.43% (inactive).

Consider `Nc1nonc1-n1nnc(C(=O)N/N=C\c2ccncc2)c1CN1CCCCC1`, for which the inhibition was 23.4% (inactive).

With `O=C(CNC(=O)OCc1ccccc1)Oc1cc2oc(=O)cc(-c3ccccc3)c2cc1Cl`, the inhibition is 11.5% (inactive).

For the molecule `C/C(=N\NC(=O)Cc1ccccc1[N+](=O)[O-])c1cccnc1`, the inhibition was 17.7% (inactive).

Regarding `CCCCNc1c(-c2ccc(OC)c(Sc3ccc(OC)cc3)c2)nc2ccc(Cl)cn12`, the inhibition was -44% (inactive).

Consider `Cc1nnsc1S(=O)(=O)Cc1ccccc1Cl`, for which the inhibition is 14.5% (inactive).

As to `CC1(C(=O)NS(=O)(=O)c2ccc3ccccc3c2)CCN1C(=O)C1(c2ccc(Cl)cc2)CCC1` (stereo unspecified), the inhibition was -9.9% (inactive).

Regarding `Cc1ccc(-c2nn(C(C)(C)C)c3ncnc(N)c23)cc1`, the inhibition was 55.2% (active).

Regarding `CN(Cc1cccs1)C(=O)CN1C(=O)c2ccccc2S1(=O)=O`, the inhibition was -42.7% (inactive).

Consider `CCN(CC)CCN(C(=O)c1ccc2c(c1)CCCC2)c1nc2c(OC)cccc2s1`, for which the inhibition is -7.74% (inactive).

With `Cc1nc(C(F)(F)F)ccc1C(=O)N1CCC1(C)C(=O)NS(=O)(=O)c1ccccc1Cl` (stereo unspecified), the inhibition is 7.45% (inactive).

`COc1ccc(OC)c(NC(=O)CN(C)CCOc2ccc(Br)cc2)c1`: the inhibition is 7.53% (inactive).

Take `N#Cc1cccc(NC(=O)COC(=O)c2ccccc2C(=O)c2ccc(Cl)c([N+](=O)[O-])c2)c1`: the inhibition is 108% (active).

Turning to `Cc1cccc(/C(N)=N/OC(=O)c2ccccc2Cl)c1`, the inhibition is -145% (inactive).

`CC(C)NC(=O)C1(C)CCCCCN1C(=O)c1ccc(-c2ccccc2)cc1` (stereo unspecified): the inhibition was -0.82% (inactive).

On to `CCn1cc(C(=O)NCC2COc3ccccc3O2)c2cc(OC)c(OC)cc2c1=O` (stereo unspecified), for which the inhibition was 8.43% (inactive).

Turning to `CCc1ccc(CNC(=O)C2CC(=O)N(CCc3ccc(C)cc3)C2)cc1` (stereo unspecified), the inhibition was 7.77% (inactive).

Consider `O=C(c1ccccc1)N1CCN(c2cc(-c3ccccc3)nc3cc(-c4cccc(Cl)c4)nn23)CC1`, for which the inhibition is 16.8% (inactive).

In the case of `COc1ccc(C)cc1NC(=O)c1[nH]c(C)c(C(C)=O)c1C`, the inhibition is 4.55% (inactive).

Consider `Cc1ccc(NC(=S)N(CCCN2CCCC2)Cc2cccn2Cc2ccc(Cl)cc2)cc1`, for which the inhibition was 83.4% (active).

In the case of `Cc1oc2c(c1C(=O)N1CCOCC1)C(=O)c1ccccc1C2=O`, the inhibition was 97.9% (active).

Turning to `CN1CCc2ccccc2C1Cc1ccccc1NC(=O)c1sc2ccccc2c1Cl` (stereo unspecified), the inhibition was -137% (inactive).

As for `COc1ccc(-c2cc(C(=O)n3cnc4ccccc43)c3ccccc3n2)cc1`, the inhibition is -64% (inactive).

For `COc1cc(SC#N)ccc1N=Cc1c(C)[nH]n(-c2ccc(C)cc2)c1=O`, the inhibition was 80.8% (active).

Take `COc1ccc2[nH]c3c(c2c1)CCN1C(=O)C(CC(=O)NCCCN(C)C)C[C@H](C(=O)N2CCOCC2)[C@@]31CCC1CCCC1` (stereo partly specified): the inhibition was 1.46% (inactive).

Turning to `Cc1ccc(Cc2c(-c3ccco3)nc3ccc(Cl)cn23)cc1`, the inhibition is 2.16% (inactive).

Regarding `CC(C)CN1CCC1(C)C(=O)Nc1ccc(OC(F)F)cc1` (stereo unspecified), the inhibition is 3.35% (inactive).

As to `COc1ccc(Br)c(Cn2c(C)c(C(=O)NCc3cccs3)sc2=O)c1`, the inhibition was 7.67% (inactive).

As to `COc1cccc(CN2CCC(C(=O)NC(c3ccc4c(c3)OCO4)c3ccccn3)CC2)c1` (stereo unspecified), the inhibition is -0.88% (inactive).

Take `O=[N+]([O-])c1c(NCCO)cc(Sc2nc3ccccc3s2)c2nonc12`: the inhibition is 102% (active).

Take `Cc1ccccc1CN1C(=O)c2ccccc2Sc2ccc(C(=O)NCCCN3CCOCC3)cc21`: the inhibition is 26.3% (inactive).

Take `CCN1CCN(c2nc(Nc3cc(OC)ccc3OC)nc(Nc3cc(OC)ccc3OC)n2)CC1`: the inhibition is 52.3% (active).

In the case of `CCOc1cc(NS(=O)(=O)c2ccc(OC)cc2)c(OCC)cc1NC(C)=O`, the inhibition is 11.6% (inactive).

As to `Cc1ccc(C)c(N2CCN(C(=O)CCCn3c(=O)c4cccn4c4cccnc43)CC2)c1`, the inhibition was 34.6% (inactive).

Consider `S=c1nc2ccccc2c2nc(-c3cccnc3)[nH]n12`, for which the inhibition is -35.9% (inactive).

As for `Cc1noc(C)c1COC(=O)Cn1c(C)nc2ccccc21`, the inhibition was 8.44% (inactive).

Turning to `COc1cc(C(=O)NNC(=O)c2ccc(S(=O)(=O)N3CCCCC3)cc2)cc(OC)c1OC`, the inhibition is 3.84% (inactive).

As to `C=C(C)COc1ccc(-c2ncncc2-c2ccc(OC)cc2)c(O)c1`, the inhibition is -25.6% (inactive).

On to `COc1cc([N+](=O)[O-])ccc1NC(=O)COC(=O)CCOc1ccc(C)cc1`, for which the inhibition was 51.2% (active).

On to `NC(Cc1ccc(F)cc1)c1csc(Nc2nncc3ccccc23)n1` (stereo unspecified), for which the inhibition was 103% (active).

`COc1ccc2sc(-c3ccc(S(C)(=O)=O)cc3)c(-c3ccc(C(N)=O)cc3)c2c1`: the inhibition was 3.59% (inactive).

With `COc1ccc(Nc2ncnc3ccc(Br)cc23)c(OC)c1`, the inhibition was 88.1% (active).

In the case of `COc1ccc(C(CCNCc2ccccc2F)c2ccc(F)cc2)cc1` (stereo unspecified), the inhibition is 17.7% (inactive).

With `Clc1ccccc1Nc1nc(NCc2cccs2)nc2ccsc12`, the inhibition was 7.17% (inactive).

As for `CC(C)CCN1CCN(Cc2cn[nH]c2C2CCCCC2)CC1CCO` (stereo unspecified), the inhibition is 8.83% (inactive).

Turning to `CCC(=O)N1CCC(C)(C(=O)Nc2cc(OC)c(OC)c(OC)c2)C1` (stereo unspecified), the inhibition was -5.88% (inactive).

Turning to `O=C(/C=C/c1ccc(OCc2c(F)cccc2Cl)cc1)N1CCOCC1`, the inhibition was -42.8% (inactive).

`O=C1/C(=C\c2ccc(O)cc2)CCC1CNc1ccc(Cl)cc1` (stereo unspecified): the inhibition is 93.8% (active).

As for `Cc1ccc(C(=O)NCC(=O)O)s1`, the inhibition is 13.7% (inactive).

As to `Cc1cc2oc(=O)cc(CN3CCN(S(=O)(=O)c4cccs4)CC3)c2cc1C(C)C`, the inhibition was 51.9% (active).

Take `CCc1nc2c(OCCOc3ccc(F)cc3)cccn2c1N(C)C(=O)c1ccccc1F`: the inhibition was 14.6% (inactive).

In the case of `CCCc1nc2c(c(=O)c3ccccc3n2C)c(=O)n1C1CCCCCC1`, the inhibition is -44.1% (inactive).

For `Cc1ccc(C(=O)N2CC(=O)Nc3ccc(F)cc3C2c2ccc(F)cc2)cc1` (stereo unspecified), the inhibition is 17.9% (inactive).

As for `COc1ccc(CN2CCCCC2C)cc1OC` (stereo unspecified), the inhibition was 11.9% (inactive).

In the case of `Cc1ccc(Cc2cnc(NC(=O)/C(C#N)=C/c3ccc(-c4cccc([N+](=O)[O-])c4)o3)s2)cc1`, the inhibition is 71.1% (active).

Turning to `Cc1csc(=O)n1CC(=O)OCC(=O)N(CC(C)C)c1c(N)n(Cc2ccccc2)c(=O)[nH]c1=O`, the inhibition was -11.2% (inactive).

As for `Cc1cc(C)nc(SC(C)C(=O)N/N=C/c2cccs2)n1` (stereo unspecified), the inhibition was 2.36% (inactive).

In the case of `O=C1N=C(N2CCc3ccccc3C2)S/C1=C\c1ccc(O)cc1`, the inhibition was -5.21% (inactive).

As to `CCN(CC)CCOc1ccc2c(c1)C(=NNC(=O)c1ccccn1)c1cc(OCCN(CC)CC)ccc1-2`, the inhibition was 109% (active).

Turning to `COC(C[C@@H]1O[C@@H]1C(=O)[C@@H](C)OCc1ccccc1)OC`, the inhibition was 7.4% (inactive).

Turning to `OC[C@H]1O[C@@H](c2nc(-c3nc(-c4ccc(F)cc4)no3)cs2)[C@H](O)[C@@H](O)[C@H]1O`, the inhibition was -42.8% (inactive).

For the molecule `CC1(C(=O)Nc2cccc(Oc3ccccc3)c2)CCN1Cc1ccccc1Cl` (stereo unspecified), the inhibition is 18.7% (inactive).

As to `COc1ccc(-c2cc(C(=O)N(C)CC(=O)Nc3ccccc3Cl)c3ccccc3n2)cc1OC`, the inhibition is 43.6% (inactive).

For `COc1cc(C(C(=O)NC2CCCC2)N(Cc2ccccc2)C(=O)c2snc(C(N)=O)c2N)ccc1O` (stereo unspecified), the inhibition is -1.6% (inactive).

For `COc1ccc(C(CCN(Cc2ccc(OC)c(OC)c2)C(=O)CCl)c2ccccc2)cc1` (stereo unspecified), the inhibition was 105% (active).

As for `CC(C)(C)c1ccc(C(=O)NCC(=O)OCN2C(=O)c3ccccc3C2=O)cc1`, the inhibition is -11.7% (inactive).

Turning to `CCOC(=O)C1CCCN(C(=O)c2ccc(N(C)C)cc2)CC1` (stereo unspecified), the inhibition is -7.67% (inactive).

For the origin of these results see PubChem BioAssay AID588405 (Sanford-Burnham Center for Chemical Genomics, 2011).
